Laboratory results reported in PubChem BioAssay (NCI).
This is part of a sample that, as a whole, favours compounds with a hit. Of some 83,000 tested, about 20% had one in any assay.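 Testing used 96-well plates and a 48-hour single-concentration exposure. Example: -40 means 40% of the starting cells died.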 The source made the active and inactive calls. The calls were made as follows: active = growth percent below 10; inactive = the rest.

What was measured:
Experiment in all cases: NCI-60 one-dose screen, 48 h (100 = growth as untreated, 0 = no growth, -100 = all killed)
Settings in all cases: 10 µM unless noted
[1] = system: NCI-H23 lung
[2] = system: NCI-H226 lung
[3] = system: NCI-H322M lung
[4] = system: HOP-62 NSCLC
[5] = system: NCI-H460 lung
[6] = system: HOP-92 NSCLC
[7] = system: NCI-H522 lung
[8] = system: A549/ATCC NSCLC
[9] = system: 786-0 renal
[10] = system: COLO 205 colon
[11] = system: DU-145 prostate
[12] = system: K-562 leukemia
[13] = system: MALME-3M melanoma
[14] = system: MDA-MB-231 breast
[15] = system: RXF 393 renal
[16] = system: SF-268 CNS
[17] = system: SF-295 CNS
[18] = system: SF-539 CNS
[19] = system: UACC-257 melanoma
[20] = system: M14 melanoma

Measured: growth

COc1c(O[C@@H]2OC(CO)[C@H](O)[C@H](O)C2O)cc2oc3cc(O)c(CC=C(C)C)c(O)c3c(=O)c2c1CC=C(C)C (stereo not given in full)
inactive: [1] 93.5% | [2] 86.6% | [3] 103% | [4] 79% | [5] 101% | [6] 81.1% | [7] 64.6% | [8] 97.4% | [9] 106% | [10] 96.3% | [11] 104% | [12] 68.5% | [13] 104% | [14] 68.5% | [15] 110% | [16] 92.1% | [17] 93.2% | [18] 107% | [19] 91.3% | [20] 86.2%

C#CCOc1cccc(-c2ncnc3cc(NC(=O)CCl)ccc23)c1
inactive: [1] 10.3% | [3] 71.8% | [8] 16.7% | [11] 13.9% | [17] 34.4% | [19] 42.8%
active: [2] -11% | [4] -46.2% | [5] -18.7% | [6] -67.1% | [7] -77.1% | [9] -85.4% | [10] -82.4% | [12] 2.03% | [13] -78.8% | [14] -36.4% | [15] -87.9% | [16] -42.2% | [18] -43.9% | [20] -52.3%

COc1ccc(NC(=O)c2ccc(NC3=C(c4ccc(Cl)cc4)C(=O)NC3=O)cc2)cc1
inactive: [1] 85.3% | [2] 84.4% | [3] 85.2% | [4] 80.8% | [5] 90.6% | [6] 102% | [7] 45.2% | [8] 71.2% | [9] 89.1% | [10] 86.3% | [11] 91.4% | [12] 79% | [13] 86.9% | [14] 84.8% | [15] 84.4% | [16] 83.8% | [17] 86.8% | [18] 92.4% | [19] 85.9% | [20] 102%

COc1cc2c(c(OC)c1OC)CCC(c1cccc(C(=O)Nc3ccccc3Br)c1)O2 (stereo not given)
inactive: [1] 97.2% | [2] 92.3% | [3] 94.9% | [4] 92.3% | [5] 104% | [6] 66.3% | [7] 80.1% | [8] 81.2% | [9] 76.2% | [10] 90.5% | [11] 86.7% | [12] 71.5% | [13] 89.6% | [14] 83.3% | [15] 91.8% | [16] 87.1% | [17] 94.9% | [18] 83.1% | [19] 90.7% | [20] 67.4%

O=C1C(c2c(O)[nH]c3ncccc23)=Nc2ccccc21
inactive: [1] 76% | [2] 89% | [3] 79.7% | [4] 86.8% | [5] 47.7% | [6] 96.9% | [7] 76.3% | [8] 82.4% | [9] 84.1% | [10] 82.8% | [11] 81.2% | [12] 85.5% | [13] 139% | [14] 78.3% | [15] 71.2% | [16] 84.4% | [17] 102% | [18] 90.9% | [19] 96.5% | [20] 93.7%

O=C1CCc2c(sc3[nH]c(=S)n(-c4cc(C(F)(F)F)cc(C(F)(F)F)c4)c(=O)c23)C1
active: [1] -10.7% | [2] -19% | [3] 9.28% | [4] -27.1% | [5] 5% | [6] -61.8% | [7] -46.6% | [8] 5.85% | [10] -80% | [13] -16.7% | [14] -42.5% | [15] -3.65% | [17] -21.8% | [18] -51.1% | [19] -25.4%
inactive: [9] 18.1% | [11] 25.2% | [12] 22.5% | [16] 19.3% | [20] 23.6%

Cc1ccc(Nc2oc(-c3ccccc3)nc2[P+](c2ccccc2)(c2ccccc2)c2ccccc2)cc1
inactive: [16] 10.6%
active: [1] -51.8% | [2] -13.8% | [3] -21.6% | [4] -51.1% | [5] -81.7% | [6] -44.8% | [7] -57.4% | [8] -25% | [9] -77.5% | [10] -34.7% | [11] -19.4% | [12] 0.645% | [13] -61.6% | [14] -83.5% | [15] -69.1% | [17] -85.5% | [18] -60.7% | [19] -42.5% | [20] -76.2%
